Compound activity (PubChem BioAssay)
Most compounds without a hit are left out; they make up all but 2.7% or so of the library.
gsp ag: activates gsp, the McCune-Albright syndrome mutation. 340,000 tested, 0.13% active. AID 624287. Potency, µM (doses to about 76.9 µM), for inactives: at the top dose activation (cAMP increase), hits mostly activators. gsp mutant cells, cAMP HTRF, 30 min; active = well fitted activation curve with a large enough effect; inconclusive = small, poorly fitted or top-dose-only effect, or another doubt; inactive = no such curve, though single readings can be large or run the other way; cell line not stated here;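 note: phosphodiesterase inhibitor Ro 20-1724 added with compounds to block cAMP breakdown; potency is the fitted concentration of half-maximal effect; nearly all actives have a fitted effect of over 60% in size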
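Cells stably selected in G418 were plated at 2000/well, grown 16-24 hr, then given compounds in DMSO with the PDE inhibitor […] (300 uM solution added) for 30 min at 37C; cAMP was read by HTRF.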
gsp antagonist: gsp mutant antagonism; gsp-mutant cells, cAMP HTRF, 30 min; Potency, µM (series often up to 76.9 µM), without a hit: at the highest dose activity change, negative = inhibition, actives largely listed as inhibitors; 340,000 tested, 0.4% active; calls by dose curve; cell line not stated here;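 note: intracellular cAMP measured with PDE inhibitor Ro 20-1724 present during compound exposure; potency is the fitted concentration of half-maximal effect; % is set by controls: 0 for no effect and ±100 for the full control effect; nearly all actives have a fitted effect of over 65% in size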
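HTRF cAMP measurement after 30 min RT detection following 30 min, 37C compound treatment alongside […] (added as 300 uM solution) in G418-selected cells seeded at 2000/well and grown 16–24 h.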
ClpP mod: qHTS Assay for Activators of ClpP | ATP-dependent Clp protease proteolytic subunit (Bacillus subtilis (strain 168)), P80244 | Potency, µM (doses to about 57.5 µM), inactives show at the top dose activity change, negative = active | AID 651965, 2013 | 340,000 tested, 1.9% active | purified B. subtilis ClpP, FRET peptide cleavage, 20 min; active = well fitted falling curve with a large enough effect; inconclusive = small, poorly fitted or top-dose-only effect; inactive = no such curve, though single readings can be large or run the other way; note: potency is the fitted concentration of half-maximal effect; the source files actives as falling curves though it sought activators and does not explain the sign; nearly all actives have a fitted effect of over 65% in size
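Purified B. subtilis ClpP, 10 microg/mL final in Tris/HCl pH8 with KCl, BSA, glycerol and Tween-20, cleaved an Abz/nitrotyrosine-quenched decapeptide. Fluorescence (ex 320, em 430) was read at 0 and 20 min at room temperature. Delta was normalized to 5.8 microM ADEP and DMSO/no-enzyme controls.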
RXFP1 agonist: RXFP1 (human) receptor agonism. Potency, µM (highest dose often 57.5 µM), inactives show at the highest dose activation, hits mostly activators. HEK293T-RXFP1 cAMP TR-FRET, 30 min; response scale: percent of porcine relaxin response, buffer zero. Q9HBX9. 370,000 tested, 0.3% active; active = well fitted activation curve with a large enough effect; inconclusive = small, poorly fitted or top-dose-only effect; note: potency is the fitted concentration of half-maximal effect; % is set by controls: 0 for no effect and ±100 for the full control effect; nearly all actives have a fitted effect of over 60% in size
Target sequence (Q9HBX9 whole entry, looked up): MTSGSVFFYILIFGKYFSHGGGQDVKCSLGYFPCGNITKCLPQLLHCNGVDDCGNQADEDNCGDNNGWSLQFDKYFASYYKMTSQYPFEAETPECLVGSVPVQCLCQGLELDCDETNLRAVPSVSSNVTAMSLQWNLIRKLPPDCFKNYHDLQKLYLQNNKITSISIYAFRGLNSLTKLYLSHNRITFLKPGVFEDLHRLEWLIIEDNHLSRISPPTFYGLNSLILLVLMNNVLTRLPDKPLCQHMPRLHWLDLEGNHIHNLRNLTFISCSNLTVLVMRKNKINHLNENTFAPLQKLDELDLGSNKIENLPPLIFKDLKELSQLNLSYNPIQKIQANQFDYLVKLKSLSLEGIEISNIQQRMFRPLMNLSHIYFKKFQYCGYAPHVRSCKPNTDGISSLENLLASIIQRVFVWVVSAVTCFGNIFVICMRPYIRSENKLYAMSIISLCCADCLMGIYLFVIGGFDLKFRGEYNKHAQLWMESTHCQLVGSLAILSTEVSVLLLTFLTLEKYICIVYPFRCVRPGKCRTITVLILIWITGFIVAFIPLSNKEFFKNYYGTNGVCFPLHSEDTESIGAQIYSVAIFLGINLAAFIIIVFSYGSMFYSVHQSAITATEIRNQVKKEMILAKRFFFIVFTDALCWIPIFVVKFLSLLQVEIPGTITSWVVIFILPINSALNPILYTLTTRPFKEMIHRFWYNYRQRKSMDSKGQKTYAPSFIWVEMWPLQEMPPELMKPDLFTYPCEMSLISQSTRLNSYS
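cAMP rise read by TR-FRET after 30 min, 37C compound exposure (up to 58 uM) in RXFP1-transfected HEK293 cells with Ro 20174 present. EC50 from Hill-equation fits, with 29 nM porcine relaxin as 100% and buffer as basal.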
RXFP1 antagonist: RXFP1 (human) relaxin receptor antagonism | Q9HBX9 | activity change, negative = inhibition, % at 57.5 µM | HEK293-RXFP1, relaxin-stimulated cAMP HTRF, 30 min; hits give low values | 350,000 tested, 0.59% active;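 active = activity change of -60% or lower, but not beyond a set lower limit; inconclusive = change between -60% and -40%, or beyond the set limit; inactive = change above -40%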; note: % is set by controls: 0 for no effect and ±100 for the full control effect
pAkt inh: blocks phosphorylation of Akt | Neuro2A IGF-stimulated pAkt S473 HTRF, 20 min; hits give low values | activity change, % for hits at 50 µM | 360,000 tested, 0.32% active; in the data active = activity change below about -80%; inconclusive = mostly about -51% to -80%; note: % is set by controls: 0 for no effect and ±100 for the full control effect
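Neuro2A cells in DMEM with 0.5% FBS, overnight at 37 deg C, given compound at single 50 µM final, then IGF (6 nM final) for 20 min at 37 deg C. Lysed; phospho-Akt Ser473 by HTRF after 24 h, 665/615 ratio.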
* marks the source's active call; other numbers are inactive results; i = inactive; ? = inconclusive; · = no result given; [ ] = remark or other dose.

SMILES	gsp ag	gsp antagonist	ClpP mod	RXFP1 agonist	RXFP1 antagonist	pAkt inh
Cc1ccc(Cl)cc1N1CCN(C(=O)c2ccc(C)c(-n3c(C)nc4cccnc43)c2)CC1	·	·	-7.9%	-0.7%	-64.3*	·
Cc1cc(C)cc(N2C(=O)C=CC2=O)c1	-11.0%	?	-8.1%	·	-85.1*	i
O=C(Cn1cnc2c(nnn2-c2ccc(F)cc2)c1=O)NCC1CCCO1 (stereo not given)	10µM*	8.1%	?	?	23.2	i
COc1ccc(CN2C(=O)c3cccnc3C2=O)cc1S(=O)(=O)N1CCCC(C)C1 (stereo not given)	7.94µM*	14.5%	-1.9%	7.94µM*	14.4	i
COc1ccc(/C=C/C(=O)Nc2nc3n(n2)C(c2ccc(F)cc2)C=C(c2ccccc2)N3)cc1 (stereo not given)	·	·	-10.5%	-0.9%	-0.4	·
COc1ccc(NC(=O)CN(C)CC(=O)Nc2ccc3c(c2)CCC3)cc1	-0.7%	-6.2%	·	0.7%	-12.9	i
Oc1ccc(COCc2ccc(F)cc2)c2cccnc12	·	·	·	0.6%	·	·
CCOc1ccc(N2CC(C(=O)Nc3ccc(OC)c(S(=O)(=O)N4CCCCC4)c3)CC2=O)cc1 (stereo not given)	-2.3%[15.4 µM]	-11.9%	28.2µM*	1.0%	1.9	i
Cc1nn(C)c(Cl)c1CN1CCCC(C(=O)Nc2ccc(-c3cscn3)cc2)C1 (stereo not given)	28.8%	2.1%	25.1µM*	-1.0%	-31.9	i
CCN1CCc2c(OCC(=O)N3N=C(c4cccs4)CC3c3ccc(F)cc3)cccc2C1=O (stereo not given)	0.9%	-17.4%	7.94µM*	1.8%	-8.1	i
COC(=O)c1ccc(NC(=O)c2ccc3c(c2)C(=O)N(Cc2cccnc2)C3=O)cc1	1.5%	39.8µM*	1.0%	-0.1%	-1.0	i
c1ccc(-c2nnc(-c3ccco3)o2)cc1	?	8.4%	14.1µM*	3.8%	-0.8	i
COc1ccc(C2CC(c3cccs3)=NN2C(=O)CSc2nc3ccccc3o2)cc1 (stereo not given)	7.3%	-11.5%	31.6µM*	3.5%	-0.4	i
CCC(=O)Nc1cccc(-c2nnc(-c3cccc(NC(=O)CC)c3)o2)c1	-22.1%	-26.3%	-7.5%	-2.0%	7.0	i
O=C(NCCc1ccc(Cl)cc1)c1ccc(CSCc2ccc(Cl)cc2)o1	·	·	-0.5%	1.5%	-34.8	·
CCC(C)Nc1ncnc2c1cnn2-c1ccc(F)cc1 (stereo not given)	·	·	-18.4%	0.5%	-19.0	·
CCOc1cc(CNc2cccc3ccccc23)cc(Br)c1OCC(=O)NC(C)(C)C	-3.6%	-14.1%	8.91µM*	2.6%	-13.0	i
CCOC(=O)Cc1nnc(NC(=O)c2ccco2)s1	-40.1%	6.6%[15.4 µM]	-1.3%	0.5%	-10.7	-122.4%*
CC(C)CCn1c(=O)c2sccc2n2c(CCCC(=O)NC(C)C)nnc12	·	·	?	1.4%	7.4	·
c1ccc(-c2csc3ncnc(Sc4nnnn4-c4ccccc4)c23)cc1	·	·	3.7%	·	·	·
CCC(=O)NC(Nc1sc2c(c1C(=O)OC)CCC2)C(Cl)(Cl)Cl (stereo not given)	1.4%	-36.1%	1.3%	-0.8%	·	i
COc1ccc(NS(=O)(=O)c2ccc(S(=O)(=O)N3CCCC3)cc2)cc1	-39.3%	-8.7%	-5.4%	2.8%	-7.8	i
O=C(N/N=C/c1ccc(OC(=O)c2ccccc2Cl)cc1)c1ccccn1	1.2%[15.4 µM]	2.1%	15.0%	1.3%	-8.3	i
CCOC(=O)C1CCCN(S(=O)(=O)c2ccc3c(c2)N(C(C)=O)CCO3)C1 (stereo not given)	-53.7%	-17.3%	0.2%	0.1%	-9.0	i
COc1ccc(CN(Cc2ccccc2)C(=O)c2cccc(C#N)c2)cc1COc1ccc(NC(C)=O)cc1	·	·	0.4%	·	·	·
SMILES	gsp ag	gsp antagonist	ClpP mod	RXFP1 agonist	RXFP1 antagonist	pAkt inh
CCOC(=O)C(/C=N/c1cc(C)nn1-c1ccccc1)=C(\C)O	?	11.3%	-1.0%	1.9%	-7.1	-110.1%*
Cc1cc(OCC(=O)OCC(=O)N2CCCCC2)ccc1Cl	?	·	-1.5%	·	-3.6	i
Cc1cccc(-n2ccnc2SCC(=O)O)c1C	-18.3%[15.4 µM]	6.8%	10µM*	-1.1%	-14.3	i
O=C(C[n+]1cccc(Br)c1)c1ccc2ccccc2c1	·	·	-1.5%	·	·	·
COC(=O)CCC(=O)Nc1sc2c(c1C#N)CCCC2	-3.7%	6.0%	28.2µM*	4.3%	-11.1	i
O=C(Cn1c(-c2cccs2)cc2cc(F)ccc21)N1CCCCC1	·	·	?	5.0%	-22.7	·
CSc1ccc(-c2nc3ccc(C)cn3c2Nc2ccccc2C)cc1	·	·	3.55µM*	13.9%	·	·
O=C(NC(=S)NC1CCC(O)CC1)c1ccco1 (stereo not given)	-29.6%	2.0%	-0.5%	·	0.6	i
OC(COc1ccccc1Br)CN1CCNCC1 (stereo not given)	-2.8%	8.5%	·	-0.7%	-1.1	i
Cc1c(C(=O)N2CCCCC2)c(S(=O)(=O)N2CCC(C)CC2)c(C)n1C	11.1%	-7.4%	2.0%	4.2%	10.6	i
CCN(CC)c1nn2c(=O)c(C(=O)NCCc3cccc(C)c3)cnc2s1	·	·	11.2µM*	-1.1%	-15.3	·
COc1ccccc1-c1nnc(SC2CCc3ccccc3NC2=O)s1 (stereo not given)	29.0%	?	22.4µM*	6.2%	-0.8	i
CC1(C)Cc2c(C#N)c(NCCN3CCOCC3)nc(-c3ccco3)c2CO1	2.4%	-1.4%	31.6µM*	-0.3%	13.8	i
CC(=O)N1CCOc2ccc(S(=O)(=O)N3CCC(C)CC3)cc21	?	3.9%	-0.1%	0.7%	-6.5	i
CC1=C(C#N)C(c2cccnc2)C2=C(CC(C)(C)CC2=O)N1 (stereo not given)	?	0.5%	14.1µM*	7.5%	-6.0	i
CO[C@]12C[C@@H](COC(=O)c3cncc(Br)c3)CN(C)[C@@H]1Cc1cn(C)c3cccc2c13	·	·	·	·	-38.1	·
COc1ccc(OC)c2c(C)cc(N3CCN(C(=O)c4ccc(F)cc4)CC3)nc12	-17.6%	-18.8%	20µM*	3.6%	-0.7	i
